This passage reports Percent Effect results from ChEMBL document CHEMBL3988442, “University of Dundee, Small-Polar-MMV Screening Library” (2021).

What all share (parameters): scale not given: direction of the effect not stated beside the values
Assay [1] concerns the target Protein translocase subunit SecA (Escherichia coli (strain K12)) (UniProt P10408). In words: Assay to Identify E. coli SecA ATPase Inhibitors. The class given is functional. As to conditions: 30 µM.
Assay [2] deals with T1, Ubiquitin-activating enzyme e1, putative (Leishmania donovani (strain BPK282A1)) (UniProt E9BSI1).
T1 sequence (whole entry): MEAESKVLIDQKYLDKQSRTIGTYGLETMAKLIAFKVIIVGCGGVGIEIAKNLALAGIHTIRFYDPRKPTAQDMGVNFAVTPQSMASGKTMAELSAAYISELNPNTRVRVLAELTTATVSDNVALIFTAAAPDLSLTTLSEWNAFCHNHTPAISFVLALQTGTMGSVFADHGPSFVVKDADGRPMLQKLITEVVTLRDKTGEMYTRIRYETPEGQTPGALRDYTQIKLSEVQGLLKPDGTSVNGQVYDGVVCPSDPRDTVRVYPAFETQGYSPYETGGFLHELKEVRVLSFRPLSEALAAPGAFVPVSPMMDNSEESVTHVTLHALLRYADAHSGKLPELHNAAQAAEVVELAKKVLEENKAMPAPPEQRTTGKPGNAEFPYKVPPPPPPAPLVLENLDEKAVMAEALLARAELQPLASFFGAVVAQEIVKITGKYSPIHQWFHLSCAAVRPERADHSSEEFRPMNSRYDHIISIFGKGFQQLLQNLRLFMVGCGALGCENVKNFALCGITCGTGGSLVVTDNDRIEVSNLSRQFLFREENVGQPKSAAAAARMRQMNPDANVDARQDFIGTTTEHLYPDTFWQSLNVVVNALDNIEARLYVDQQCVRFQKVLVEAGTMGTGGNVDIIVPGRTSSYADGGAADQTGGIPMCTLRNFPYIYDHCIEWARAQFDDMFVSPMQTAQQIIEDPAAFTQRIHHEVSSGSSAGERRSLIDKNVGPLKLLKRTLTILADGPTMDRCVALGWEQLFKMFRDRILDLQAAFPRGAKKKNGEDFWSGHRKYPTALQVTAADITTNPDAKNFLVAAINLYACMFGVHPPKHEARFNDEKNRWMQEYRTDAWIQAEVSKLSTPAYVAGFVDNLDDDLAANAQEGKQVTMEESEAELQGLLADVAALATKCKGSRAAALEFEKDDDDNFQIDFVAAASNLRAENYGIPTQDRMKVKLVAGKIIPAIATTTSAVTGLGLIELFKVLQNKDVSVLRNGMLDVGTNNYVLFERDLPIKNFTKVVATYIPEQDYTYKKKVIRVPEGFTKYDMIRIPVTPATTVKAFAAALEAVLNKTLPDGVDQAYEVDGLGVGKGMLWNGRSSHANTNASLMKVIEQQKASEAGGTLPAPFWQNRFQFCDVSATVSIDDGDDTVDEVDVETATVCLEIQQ
In words: Leishmania donovani Ubiquitin Activating Enzyme (LdE1). It is filed as functional. As to conditions: 30 µM.

In assay [3] the target is AMP-activated protein kinase, AMPK (Homo sapiens) (UniProt P54646+O43741+P54619+Q9UGJ0+Q9Y478+Q13131+Q9UGI9). In words: AMP-dependent Kinase enzyme assay. An in vitro enzyme assay that detects ADP turnover that is directly proportional to AMPK activity. This uses naive AMPK that is activated during the assay with MK-8722. The class given is functional. As to conditions: 30 µM.

Assay [4] deals with Sialic acid-binding Ig-like lectin 9 (Homo sapiens) (UniProt Q9Y336). Put plainly: Hs-Siglec9 ALPHAscreen SOP 20170721. As to conditions: 10 µM. (In general: Bead proximity is the source of the signal in Alpha formats.)
For a further assay, the system named is Trypanosoma cruzi. Put plainly: Trypanosoma cruzi phosphomannomutase and mannose-1-phosphate guanylyltransferase assay. As to conditions: 10 µM. The class given is functional.
Assay [5] deals with T2, Arginase-2, mitochondrial (Homo sapiens) (UniProt P78540).
T2 sequence (whole entry): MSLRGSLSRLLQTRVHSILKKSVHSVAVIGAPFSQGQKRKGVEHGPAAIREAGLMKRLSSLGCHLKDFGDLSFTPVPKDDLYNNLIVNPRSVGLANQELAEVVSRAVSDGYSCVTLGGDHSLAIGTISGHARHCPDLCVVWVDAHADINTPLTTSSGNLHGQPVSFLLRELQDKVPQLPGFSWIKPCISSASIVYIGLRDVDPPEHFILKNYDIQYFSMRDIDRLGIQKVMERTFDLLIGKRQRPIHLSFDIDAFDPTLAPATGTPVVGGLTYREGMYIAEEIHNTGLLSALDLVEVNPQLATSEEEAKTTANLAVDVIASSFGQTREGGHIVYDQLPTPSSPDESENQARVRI
In words: in vitro enzyme assay to detect the production of urea directly proportional to the activity of Arginase II. Note: in the data most compounds retested in dose-response had high values. The class given is functional. As to conditions: 33.3 µM.

Assay [6] has as its target T3, Proteasome subunit beta (Trypanosoma cruzi) (UniProt O96673).
T3 sequence (whole entry): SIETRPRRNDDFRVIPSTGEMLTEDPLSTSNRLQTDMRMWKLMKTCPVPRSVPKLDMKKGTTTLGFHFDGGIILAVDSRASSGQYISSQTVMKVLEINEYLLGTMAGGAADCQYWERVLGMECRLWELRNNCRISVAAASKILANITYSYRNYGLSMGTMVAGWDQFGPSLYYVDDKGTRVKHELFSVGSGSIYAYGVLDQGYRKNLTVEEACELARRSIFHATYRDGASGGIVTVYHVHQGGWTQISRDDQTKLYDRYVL
In words: Trypanosoma cruzi proteasome chymotrypsin-like activity (TcProtChymo) assay. Note: in the data most compounds retested in dose-response had high values. It is filed as functional. As to conditions: 9.37 µM.

For another assay, the species on record is Homo sapiens. Put plainly: To identify inhibition of the IFN signalling (Jak-Stat) pathway via expression of an eGFP reporter gene under the control of an IFN-stimulated response element (ISRE) containing MxA promoter. It is filed as functional. As to conditions: 30 µM. Background: In a reporter assay the amount or activity of a reporter protein is the signal.

In assay [7] the target is T4, Tyrosyl-tRNA synthetase, putative (Trypanosoma cruzi (strain CL Brener)) (UniProt Q4DSP6).
T4 sequence (whole entry): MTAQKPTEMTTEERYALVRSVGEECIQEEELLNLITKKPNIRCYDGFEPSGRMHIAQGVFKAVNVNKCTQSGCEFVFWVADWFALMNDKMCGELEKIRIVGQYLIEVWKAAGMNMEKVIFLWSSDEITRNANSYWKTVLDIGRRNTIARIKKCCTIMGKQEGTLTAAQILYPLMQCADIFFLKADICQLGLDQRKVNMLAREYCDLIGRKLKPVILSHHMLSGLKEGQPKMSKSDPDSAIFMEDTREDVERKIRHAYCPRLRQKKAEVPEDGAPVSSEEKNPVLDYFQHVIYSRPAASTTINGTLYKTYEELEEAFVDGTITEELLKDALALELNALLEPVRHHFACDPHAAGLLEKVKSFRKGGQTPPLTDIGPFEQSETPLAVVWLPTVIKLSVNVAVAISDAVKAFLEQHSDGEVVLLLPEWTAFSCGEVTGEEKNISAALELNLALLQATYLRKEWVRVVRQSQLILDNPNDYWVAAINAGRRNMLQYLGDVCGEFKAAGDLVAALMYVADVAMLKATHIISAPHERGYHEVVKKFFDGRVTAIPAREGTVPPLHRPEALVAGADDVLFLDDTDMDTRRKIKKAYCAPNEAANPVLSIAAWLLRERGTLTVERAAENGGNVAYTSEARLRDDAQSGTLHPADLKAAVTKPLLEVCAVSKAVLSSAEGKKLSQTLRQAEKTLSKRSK
In words: Trypanosoma cruzi tyrosyl tRNA synthetase (TcYRS) _High Tyrosine SOP. Note: in the data most compounds retested in dose-response had high values. It is filed as functional. As to conditions: 30 µM.

The target in assay [8] is T4, Tyrosyl-tRNA synthetase, putative (Trypanosoma cruzi (strain CL Brener)). In words: Trypanosoma cruzi tyrosyl tRNA synthetase (TcYRS) SOP. It is filed as functional. As to conditions: 30 µM.
For assay [9], the target named is Chromo domain-containing protein 1 (Saccharomyces cerevisiae (strain ATCC 204508 / S288c) (Baker's yeast)) (UniProt P32657). In words: ScCHD-1 Enzyme Inhibition Assay. Note: in the data most compounds retested in dose-response had high values. As to conditions: 30 µM. It is filed as functional.

For some of these results: Results with a measured potency or affinity are listed apart.

Chain of Chromo domain-containing protein 1 (Saccharomyces cerevisiae (strain ATCC 204508 / S288c) (Baker's yeast)) (P32657 whole entry, the tested form may be a part): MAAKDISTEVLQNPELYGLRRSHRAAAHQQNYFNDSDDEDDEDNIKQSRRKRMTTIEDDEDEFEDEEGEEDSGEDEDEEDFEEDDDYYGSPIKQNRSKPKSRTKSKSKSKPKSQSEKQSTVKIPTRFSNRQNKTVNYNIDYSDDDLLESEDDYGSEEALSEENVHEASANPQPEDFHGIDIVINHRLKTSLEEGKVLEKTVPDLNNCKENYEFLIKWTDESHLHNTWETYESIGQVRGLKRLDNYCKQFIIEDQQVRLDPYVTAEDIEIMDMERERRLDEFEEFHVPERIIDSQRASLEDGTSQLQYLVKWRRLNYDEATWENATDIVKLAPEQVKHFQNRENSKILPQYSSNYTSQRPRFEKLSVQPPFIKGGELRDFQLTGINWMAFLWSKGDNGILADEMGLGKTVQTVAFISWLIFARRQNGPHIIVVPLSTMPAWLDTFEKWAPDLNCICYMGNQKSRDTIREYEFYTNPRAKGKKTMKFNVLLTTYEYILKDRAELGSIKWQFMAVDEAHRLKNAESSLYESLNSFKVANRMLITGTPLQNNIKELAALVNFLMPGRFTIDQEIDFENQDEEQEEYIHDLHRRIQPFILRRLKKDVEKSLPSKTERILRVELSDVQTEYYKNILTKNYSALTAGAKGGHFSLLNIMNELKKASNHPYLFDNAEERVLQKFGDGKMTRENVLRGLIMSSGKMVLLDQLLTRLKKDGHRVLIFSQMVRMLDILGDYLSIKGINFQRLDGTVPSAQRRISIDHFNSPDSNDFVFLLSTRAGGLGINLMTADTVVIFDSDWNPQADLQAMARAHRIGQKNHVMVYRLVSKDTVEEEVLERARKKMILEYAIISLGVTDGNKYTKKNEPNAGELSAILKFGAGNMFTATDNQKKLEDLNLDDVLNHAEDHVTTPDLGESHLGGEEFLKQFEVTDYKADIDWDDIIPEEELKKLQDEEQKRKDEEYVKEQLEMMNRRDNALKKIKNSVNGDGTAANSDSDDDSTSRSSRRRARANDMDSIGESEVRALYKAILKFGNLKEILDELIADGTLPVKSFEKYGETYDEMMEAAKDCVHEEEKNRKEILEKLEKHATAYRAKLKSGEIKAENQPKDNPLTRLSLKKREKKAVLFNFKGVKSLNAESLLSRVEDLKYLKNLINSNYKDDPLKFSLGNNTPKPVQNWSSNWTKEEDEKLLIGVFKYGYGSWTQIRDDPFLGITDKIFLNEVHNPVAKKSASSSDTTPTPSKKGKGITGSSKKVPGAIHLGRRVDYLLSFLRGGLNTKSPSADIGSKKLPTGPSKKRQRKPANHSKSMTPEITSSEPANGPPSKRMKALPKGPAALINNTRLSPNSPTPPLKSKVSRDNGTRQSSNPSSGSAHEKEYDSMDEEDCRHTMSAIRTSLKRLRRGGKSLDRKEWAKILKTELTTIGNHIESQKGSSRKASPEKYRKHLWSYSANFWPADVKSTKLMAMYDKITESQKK
Chain of Protein translocase subunit SecA (Escherichia coli (strain K12)) (P10408 whole entry): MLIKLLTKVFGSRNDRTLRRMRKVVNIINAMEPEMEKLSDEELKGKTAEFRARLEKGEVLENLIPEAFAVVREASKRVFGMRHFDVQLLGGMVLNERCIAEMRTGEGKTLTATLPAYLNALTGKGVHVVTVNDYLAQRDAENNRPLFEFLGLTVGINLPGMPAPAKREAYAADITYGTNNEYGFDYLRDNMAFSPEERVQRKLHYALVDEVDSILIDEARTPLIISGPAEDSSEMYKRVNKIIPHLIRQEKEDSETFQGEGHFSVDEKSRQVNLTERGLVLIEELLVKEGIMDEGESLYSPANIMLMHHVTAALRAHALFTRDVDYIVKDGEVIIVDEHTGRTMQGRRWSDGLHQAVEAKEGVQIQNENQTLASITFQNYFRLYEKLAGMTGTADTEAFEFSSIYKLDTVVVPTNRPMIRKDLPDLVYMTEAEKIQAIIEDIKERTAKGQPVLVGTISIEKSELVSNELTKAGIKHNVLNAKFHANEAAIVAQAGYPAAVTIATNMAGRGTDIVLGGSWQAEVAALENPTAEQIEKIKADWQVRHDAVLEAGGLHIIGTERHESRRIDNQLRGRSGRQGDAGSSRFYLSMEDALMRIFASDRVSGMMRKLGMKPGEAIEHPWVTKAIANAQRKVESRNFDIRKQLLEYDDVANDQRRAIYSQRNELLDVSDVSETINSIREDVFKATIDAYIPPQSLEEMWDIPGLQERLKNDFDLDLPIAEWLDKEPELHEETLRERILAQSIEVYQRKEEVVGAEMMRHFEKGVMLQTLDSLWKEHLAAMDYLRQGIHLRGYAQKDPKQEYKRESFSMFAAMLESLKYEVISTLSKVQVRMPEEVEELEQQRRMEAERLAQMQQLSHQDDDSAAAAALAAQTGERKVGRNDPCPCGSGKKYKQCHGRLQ
Chain of Sialic acid-binding Ig-like lectin 9 (Homo sapiens) (Q9Y336 whole entry): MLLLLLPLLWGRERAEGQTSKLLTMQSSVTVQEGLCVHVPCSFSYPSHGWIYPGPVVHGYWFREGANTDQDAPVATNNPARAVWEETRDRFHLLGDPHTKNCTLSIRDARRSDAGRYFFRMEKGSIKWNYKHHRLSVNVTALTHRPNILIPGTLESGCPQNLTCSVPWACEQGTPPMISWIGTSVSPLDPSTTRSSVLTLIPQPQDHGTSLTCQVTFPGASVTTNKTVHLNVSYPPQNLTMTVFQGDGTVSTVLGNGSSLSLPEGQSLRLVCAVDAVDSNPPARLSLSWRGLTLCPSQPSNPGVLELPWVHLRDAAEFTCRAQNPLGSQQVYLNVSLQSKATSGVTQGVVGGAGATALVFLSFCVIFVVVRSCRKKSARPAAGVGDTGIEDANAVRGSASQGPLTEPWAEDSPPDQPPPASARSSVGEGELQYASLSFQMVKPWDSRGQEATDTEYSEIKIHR

As for `O=C(Nc1cccc(CN2CCOC2=O)c1)N1CCOCC1`, the Percent Effect in assay [1] is -1.28%; in assay [2] it was 1.39%; in assay [3], -4.85%; in assay [4] it was -10.5%; in the assay on Trypanosoma cruzi, -4.76%; in assay [5], 3.09%. Moreover, the Percent Effect was 12.6% in [6]; 2.75% in the assay listed under Homo sapiens; 2.1% in assay [7]; 7.69% in assay [8]; -2.72% in [9].
Consider `COCCn1ccnc1C1CCCN(C(=O)CSCC2CC2)C1` (stereo unspecified), for which the Percent Effect in assay [1] is -1.08%; in assay [2] it was 6.94%; in [3], -7.23%; in [4] it was -0.00565%; with Trypanosoma cruzi, 4.37%; in [5], 0%. Further, the Percent Effect was 19.1% in assay [6]; 1.07% in the assay filed under Homo sapiens; 3.16% in assay [7]; 7.69% in assay [8]; -0.19% in [9].
Take `Cc1nc(CN2C(=O)CC[C@@H]3[C@H]2CCN3C(=O)NC2CC2)cs1`: the Percent Effect in assay [1] is 1.26%; in assay [2], 16.2%; in assay [3], -5.26%; in assay [4], -11.1%; with Trypanosoma cruzi, -3.23%; in [5], 0.955%. Moreover, the Percent Effect in assay [6] is 10.2%; in the assay filed under Homo sapiens it was 16.1%; in assay [7] it was 1.08%; in [8] it was 12.8%; in assay [9], -6.62%.
In the case of `Cc1nc(N2CCN(C(=O)C(C)(C)C)CC2)cc(-n2cnc(C)c2C)n1`, the Percent Effect in assay [1] was -3.24%; in assay [2], 10.4%; in [3] it was 2.15%; in assay [4], 6.33%; with Trypanosoma cruzi it was 6.2%; in [5], -44.1%. Moreover, the Percent Effect in assay [6] is 22.3%; in the assay filed under Homo sapiens, 4.66%; in [7] it was 3.23%; in [8], 8.64%; in assay [9], -4.66%.
`O=S1(=O)N=C(SCc2ccc(Cl)cc2)Nc2ccc(F)cc21`: the Percent Effect was -2.41% in assay [1]; -7.79% in assay [2]; -5.17% in [3]; -2.88% in [4]; -1.08% in the assay on Trypanosoma cruzi; 1.94% in assay [5]. Also, the Percent Effect was 13.8% in [6]; 21.9% in the assay listed under Homo sapiens; -6.35% in [7]; -8.97% in assay [8]; -10.5% in [9].
On to `Cc1cc(C)n(CC2CCCN2Cc2c(C)noc2C)n1` (stereo unspecified), for which the Percent Effect in assay [1] is -2.91%; in assay [2], -2.7%; in assay [3], 33.8%; in assay [4], 8.4%; in the assay with Trypanosoma cruzi, 6.51%; in assay [5] it was -0.802%. Further, the Percent Effect in [6] is 5.59%; in the assay listed under Homo sapiens, 9.49%; in assay [7], 2.46%; in assay [8], 11.1%; in assay [9] it was -10.7%.
As to `O=C(NCCNc1ncccn1)C1CC(=O)N(CC(F)(F)F)C1` (stereo unspecified), the Percent Effect was -0.757% in [1]; 16.2% in assay [2]; -5.02% in assay [3]; -3.51% in assay [4]; -7.26% in the assay with Trypanosoma cruzi; -4.81% in [5]. The Percent Effect in assay [6] is 5.59%; in the assay listed under Homo sapiens, 16.5%; in [7], 9.36%; in assay [8], 13.6%; in assay [9] it was -6.16%.
With `Cc1nn(C)c(C)c1C(C)NC(=O)Nc1cccnc1N1CCCC1` (stereo unspecified), the Percent Effect in assay [1] is -1.26%; in assay [2] it was 2.7%; in assay [3], -19.3%; in assay [4] it was 6.12%; in the assay with Trypanosoma cruzi, -3.3%; in assay [5], 0%. In addition, the Percent Effect is 0.18% in assay [6]; 15% in the assay filed under Homo sapiens; -0.493% in assay [7]; 3.7% in [8]; -0.951% in assay [9].
Take `Cc1nnc2n1CCN(CCOc1ccccc1)C2`: the Percent Effect in assay [1] was -2.71%; in assay [2] it was -1.27%; in assay [3], 9.45%; in assay [4] it was -0.787%; in the assay on Trypanosoma cruzi, -0.308%; in [5] it was 3.66%. Moreover, the Percent Effect was 3.43% in [6]; 0.176% in the assay listed under Homo sapiens; 2.08% in assay [7]; 0% in assay [8]; -7.58% in assay [9].
In the case of `Cc1cccc(CN2CCc3c(nc(N4CCC(C)CC4)[nH]c3=O)C2)n1`, the Percent Effect in assay [1] is -4.27%; in assay [2], 4.05%; in assay [3] it was 14.3%; in [4], 2.26%; in the assay on Trypanosoma cruzi it was 4.15%; in [5] it was -0.696%. The Percent Effect in [6] is 5.3%; in the assay filed under Homo sapiens it was -12.8%; in assay [7] it was 8.6%; in assay [8], 14.3%; in [9] it was -8.43%.
As to `COc1c(CNC2CCCOc3ccccc32)c(C)nn1C` (stereo unspecified), the Percent Effect was -6.71% in assay [1]; 5.41% in assay [2]; -2.77% in assay [3]; 4.94% in assay [4]; 3.81% in the assay with Trypanosoma cruzi; 3.23% in assay [5]. Also, the Percent Effect in assay [6] was 8.5%; in the assay filed under Homo sapiens, -6.93%; in assay [7] it was 6.45%; in assay [8], 11.1%; in assay [9] it was -1.97%.
